Results reported in PubChem BioAssay.
Records with an inconclusive call do not appear. Calls of active or inactive are those of the source.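 Rule for the calls, unless noted: active = response below a set limit, under 55% cells CD8-positive and vesicle-bound, and CD8 cells' 90th-percentile brightness under 279; inactive = the rest.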

What was measured:
[1] = rapamycin-like changes in RPL19A-GFP expression – cell-based, S. cerevisiae, multiplex flow cytometry, primary screen (AID 1862; in the data active = percent of DMSO control GFP below about 86%;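 note: lower values mimic rapamycin by blocking the RPL19A rise seen in DMSO cells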); settings: S. cerevisiae RPL19A-GFP strain, flow cytometry fluorescence, 3 h; at 10 µM; stronger effect = lower value
[2] = TOR pathway GLN3 branch reporter MEP2-GFP changes – S. cerevisiae, multiplex flow cytometry, primary screen (AID 1867;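 active = GFP response, as percent of the DMSO control, above the screen-wide mean plus 3 SD, about 139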;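 note: median GFP channel fluorescence of barcode-gated MEP2-GFP cells measured by flow cytometry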); settings: S. cerevisiae MEP2-GFP strain, 3 h, at 10 µM, stronger effect = higher value, 100% means same as DMSO wells
[3] = TOR pathway RTG branch CIT2 reporter changes – S. cerevisiae, GFP fusion, multiplex flow cytometry, primary screen (AID 1870;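 active = percent response above a set limit, the screen-wide mean plus 3 SD, cut at about 130% in these data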;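 note: barcoded CIT2-GFP strain pooled with four other GFP strains with rapamycin as positive control; median GFP fluorescence per well over plate mean of DMSO wells so 100% = DMSO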); settings: S. cerevisiae CIT2-GFP expression, 3 h, at 10 µM, stronger effect = higher value
[4] = TOR pathway LAP4-GFP level changes – S. cerevisiae, multiplex flow cytometry, primary screen (AID 1873;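 active = GFP signal, as percent of the solvent control, above the screen mean plus 3 SD, about 149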); settings: S. cerevisiae LAP4-GFP expression, 3 h, at 10 µM, stronger effect = higher value
[5] = yeast AGP1-GFP level changes, GLN3 branch – cell-based, multiplex flow cytometry, S. cerevisiae, primary screen (AID 1887;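 active = GFP signal above the screen-wide mean plus 3 SD, that is over about 124.5% of the solvent control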;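 note: AGP1-GFP fusion strain of S. cerevisiae within a five-strain barcoded multiplex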); settings: 3 h, at 10 µM, stronger effect = higher value
[6] = reduced mouse 2C T cell binding to pMHC/ICAM-1 vesicles – MLPCN validation set, flow cytometry, LFA-1/ICAM-1 modulator project, pilot screen (AID 2523); settings: 2C mouse CD8+ T cells, at 7 µM, stronger effect = lower value; double positive events: measured here: CD8+/vesicle+ event percentage;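 for vesicle binding response: mean PE anti-B7-1 fluorescence of CD8+ cells relative to row control; 100% = QL9-loaded vesicles with DMSO vehicle in the same plate row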
[7] = biological target: Integrin beta-1 (Homo sapiens) + Integrin alpha-4 (Homo sapiens) (UniProt P13612+P05556); assay: alpha4beta1 integrin LIBS antibody binding reduction – U937 cells, HUTS-21 mAb, flow cytometry, validation set, VLA-4 allosteric modulator project, pilot screen (AID 2674;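 active = inhibition above 50%, about 3 SD of the validation set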;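 note: antibody binding induced by the VLA-4 ligand LDV present at three times its Kd; 0% = LDV ligand with antibody and no compound and 100% = antibody without LDV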); settings: HUTS-21 LIBS mAb binding, at 6.7 µM, stronger effect = higher value, binding induced by LDV ligand
Integrin beta-1 (Homo sapiens) + Integrin alpha-4 (Homo sapiens), sequence (P05556 whole entry, looked up): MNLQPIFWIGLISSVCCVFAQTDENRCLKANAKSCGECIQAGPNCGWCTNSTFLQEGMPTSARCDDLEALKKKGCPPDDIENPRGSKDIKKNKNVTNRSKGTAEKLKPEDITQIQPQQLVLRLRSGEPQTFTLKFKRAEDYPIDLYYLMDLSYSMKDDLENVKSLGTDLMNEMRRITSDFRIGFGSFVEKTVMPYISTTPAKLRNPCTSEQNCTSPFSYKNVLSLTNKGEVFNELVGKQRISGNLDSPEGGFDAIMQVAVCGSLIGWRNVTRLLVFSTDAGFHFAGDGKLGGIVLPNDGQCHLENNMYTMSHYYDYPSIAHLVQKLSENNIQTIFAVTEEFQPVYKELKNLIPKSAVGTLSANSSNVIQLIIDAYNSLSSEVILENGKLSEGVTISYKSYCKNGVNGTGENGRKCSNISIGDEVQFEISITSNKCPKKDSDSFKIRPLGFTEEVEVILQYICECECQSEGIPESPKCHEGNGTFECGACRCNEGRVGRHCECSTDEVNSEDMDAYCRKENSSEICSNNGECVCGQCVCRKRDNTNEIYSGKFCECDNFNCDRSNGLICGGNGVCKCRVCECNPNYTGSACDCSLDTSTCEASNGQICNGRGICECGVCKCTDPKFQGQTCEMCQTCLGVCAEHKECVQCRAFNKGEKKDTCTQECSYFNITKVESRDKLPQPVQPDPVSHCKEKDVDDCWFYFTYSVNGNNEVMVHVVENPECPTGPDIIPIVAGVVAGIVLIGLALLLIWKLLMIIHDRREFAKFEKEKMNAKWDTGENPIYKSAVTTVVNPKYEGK
Integrin beta-1 (Homo sapiens) + Integrin alpha-4 (Homo sapiens), sequence (P13612 whole entry, looked up): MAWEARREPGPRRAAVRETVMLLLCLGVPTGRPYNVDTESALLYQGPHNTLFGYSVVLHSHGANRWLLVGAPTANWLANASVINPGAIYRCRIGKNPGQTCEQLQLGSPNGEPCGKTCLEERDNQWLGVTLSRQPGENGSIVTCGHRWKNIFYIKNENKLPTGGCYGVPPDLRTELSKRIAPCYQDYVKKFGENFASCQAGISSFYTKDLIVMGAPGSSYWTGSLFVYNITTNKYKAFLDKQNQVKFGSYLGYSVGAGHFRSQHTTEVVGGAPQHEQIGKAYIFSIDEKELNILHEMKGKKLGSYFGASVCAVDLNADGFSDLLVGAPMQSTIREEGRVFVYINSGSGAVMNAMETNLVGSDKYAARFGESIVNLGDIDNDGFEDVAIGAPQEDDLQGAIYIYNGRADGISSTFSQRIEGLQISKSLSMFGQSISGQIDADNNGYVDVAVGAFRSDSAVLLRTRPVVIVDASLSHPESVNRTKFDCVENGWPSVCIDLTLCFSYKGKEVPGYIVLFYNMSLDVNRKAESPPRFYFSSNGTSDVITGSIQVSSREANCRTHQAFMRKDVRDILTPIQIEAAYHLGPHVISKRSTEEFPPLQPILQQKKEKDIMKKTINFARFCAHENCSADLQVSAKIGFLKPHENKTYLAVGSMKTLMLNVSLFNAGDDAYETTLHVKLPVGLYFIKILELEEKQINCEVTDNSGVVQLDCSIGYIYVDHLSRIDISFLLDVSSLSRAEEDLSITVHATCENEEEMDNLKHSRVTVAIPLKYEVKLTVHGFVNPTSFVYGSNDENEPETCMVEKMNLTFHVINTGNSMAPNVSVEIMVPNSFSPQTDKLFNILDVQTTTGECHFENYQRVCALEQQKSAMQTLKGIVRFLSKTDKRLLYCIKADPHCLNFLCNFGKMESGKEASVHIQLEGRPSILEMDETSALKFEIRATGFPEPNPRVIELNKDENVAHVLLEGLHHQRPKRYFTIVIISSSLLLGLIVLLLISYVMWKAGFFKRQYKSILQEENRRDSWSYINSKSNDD

[8] = calorie-restriction mimetic ROS inhibitors, yeast – validation compound set, pilot screen (AID 2706;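 active = superoxide response below 65% of plate, a cut near 3 SD across the whole screen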;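 note: yeast exposed to compound for one week at 30 degrees C before staining; 100% = mean of all compound wells on the same plate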); settings: S. cerevisiae aging, superoxide DHE fluorescence; at 10 µM; stronger effect = lower value
[9] = biological target: Beta-adrenergic receptor kinase 1 (Homo sapiens) (UniProt P25098); assay: GRK2 binders displacing RNA aptamer, biochemical, validation, human GRK2, bead flow cytometry (AID 488806;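 active = aptamer binding inhibition above 30%, about 3 SD of noise from non-fluorescent compounds; inactive = inhibition at or below 30%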); settings: bead-bound GRK2, FAM-aptamer displacement, at 10 µM, stronger effect = higher value
Beta-adrenergic receptor kinase 1 (Homo sapiens), sequence (P25098 whole entry, looked up): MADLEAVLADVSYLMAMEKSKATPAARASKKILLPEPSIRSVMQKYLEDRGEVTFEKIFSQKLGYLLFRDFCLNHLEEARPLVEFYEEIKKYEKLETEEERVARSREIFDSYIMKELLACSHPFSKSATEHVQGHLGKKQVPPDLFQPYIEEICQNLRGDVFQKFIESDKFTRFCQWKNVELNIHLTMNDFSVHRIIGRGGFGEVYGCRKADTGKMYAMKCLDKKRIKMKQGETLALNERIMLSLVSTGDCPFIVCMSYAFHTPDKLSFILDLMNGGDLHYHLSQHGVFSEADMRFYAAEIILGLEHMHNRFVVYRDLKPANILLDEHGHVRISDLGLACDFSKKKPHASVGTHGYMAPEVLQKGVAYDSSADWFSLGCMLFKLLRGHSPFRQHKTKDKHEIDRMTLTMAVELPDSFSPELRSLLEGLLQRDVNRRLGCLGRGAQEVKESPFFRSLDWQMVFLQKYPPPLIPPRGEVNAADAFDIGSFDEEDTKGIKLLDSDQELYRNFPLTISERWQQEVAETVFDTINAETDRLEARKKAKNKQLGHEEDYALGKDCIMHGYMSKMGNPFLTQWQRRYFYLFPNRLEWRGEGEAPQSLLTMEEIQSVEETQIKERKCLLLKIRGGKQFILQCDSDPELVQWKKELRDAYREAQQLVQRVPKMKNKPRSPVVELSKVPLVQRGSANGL

[10] = biological target: Beta-2 adrenergic receptor (Homo sapiens) (UniProt P07550); assay: agonist-induced loss of surface beta2AR – cell-based, FAP fluorogen, flow cytometry, validation set, pilot screen (AID 504459;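 active = percent response above 42, roughly 3 SD of non-fluorescent test compounds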;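 note: agonist-driven loss of surface beta2AR via internalization measured by FAP dye flow cytometry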); settings: Am2.2-beta2AR cells, at 10 µM, stronger effect = higher value
Beta-2 adrenergic receptor (Homo sapiens), sequence (P07550 whole entry, looked up): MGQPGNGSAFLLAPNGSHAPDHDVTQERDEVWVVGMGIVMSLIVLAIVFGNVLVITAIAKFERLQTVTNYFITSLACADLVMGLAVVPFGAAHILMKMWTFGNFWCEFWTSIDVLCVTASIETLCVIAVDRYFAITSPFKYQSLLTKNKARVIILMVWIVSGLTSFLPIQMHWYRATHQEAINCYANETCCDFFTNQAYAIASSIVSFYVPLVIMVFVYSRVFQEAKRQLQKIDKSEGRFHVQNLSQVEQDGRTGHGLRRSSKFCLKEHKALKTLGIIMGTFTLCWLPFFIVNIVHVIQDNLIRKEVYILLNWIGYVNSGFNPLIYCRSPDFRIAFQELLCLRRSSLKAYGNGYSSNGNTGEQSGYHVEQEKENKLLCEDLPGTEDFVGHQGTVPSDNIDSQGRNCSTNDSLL

[11] = biological target: AP-2 complex subunit beta (Homo sapiens) (UniProt P63010); assay: beta-arrestin/AP2 interaction blockers – biochemical, validation set, GST-AP2 beads, flow cytometry, pilot screen (AID 504541;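 active = inhibition above 54%, about 3 SD of non-fluorescent compounds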;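 note: AP2 carries R879A mutation and is captured from E. coli lysate; bead-bound FITC arrestin peptide fluorescence measuring arrestin peptide binding to AP2; 0% = DMSO wells and 100% = excess unlabeled arrestin peptide control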); settings: FITC arrestin peptide, at 10 µM, stronger effect = higher value, AP2 beta2 appendage fragment, R879A mutant
AP-2 complex subunit beta (Homo sapiens), sequence (P63010 whole entry, looked up, the tested form may be a part, one chain of several): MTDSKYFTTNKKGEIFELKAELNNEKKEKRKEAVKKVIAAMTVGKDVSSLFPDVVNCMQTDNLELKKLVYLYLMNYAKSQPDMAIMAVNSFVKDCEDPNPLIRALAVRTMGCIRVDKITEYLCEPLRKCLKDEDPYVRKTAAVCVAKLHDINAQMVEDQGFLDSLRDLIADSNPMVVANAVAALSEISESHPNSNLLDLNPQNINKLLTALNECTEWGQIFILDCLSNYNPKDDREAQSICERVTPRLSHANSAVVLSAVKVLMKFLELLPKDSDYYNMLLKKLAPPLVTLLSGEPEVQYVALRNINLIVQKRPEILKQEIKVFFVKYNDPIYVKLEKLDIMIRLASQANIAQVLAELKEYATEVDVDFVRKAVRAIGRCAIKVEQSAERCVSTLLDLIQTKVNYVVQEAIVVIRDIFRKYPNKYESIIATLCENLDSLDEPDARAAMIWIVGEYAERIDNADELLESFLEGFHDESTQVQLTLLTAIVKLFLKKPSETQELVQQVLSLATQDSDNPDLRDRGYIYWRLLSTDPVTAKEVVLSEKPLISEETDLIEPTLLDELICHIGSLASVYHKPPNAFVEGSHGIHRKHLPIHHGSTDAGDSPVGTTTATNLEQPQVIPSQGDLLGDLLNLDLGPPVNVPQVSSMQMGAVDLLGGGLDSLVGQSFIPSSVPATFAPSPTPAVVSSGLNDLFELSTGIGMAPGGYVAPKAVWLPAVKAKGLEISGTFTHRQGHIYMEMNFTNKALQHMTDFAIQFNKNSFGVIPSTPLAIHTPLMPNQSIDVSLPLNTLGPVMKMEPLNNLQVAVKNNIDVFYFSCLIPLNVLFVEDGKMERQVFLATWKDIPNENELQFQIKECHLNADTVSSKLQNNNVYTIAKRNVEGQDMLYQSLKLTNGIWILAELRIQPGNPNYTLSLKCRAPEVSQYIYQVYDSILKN

[12] = cytosolic pH regulators acting via V-ATPase – S. cerevisiae, pHLuorin, HTS validation (AID 504600; in the data active = response above about 15%;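 note: plate controls were DMSO for no effect and reference compound for full effect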); settings: V-ATPase proton transport, at 10 µM, stronger effect = higher value
[13] = tested on: anti-desmoglein-3 scFv antibody binding to human DSG3; assay: blockers of pathogenic pemphigus antibody–desmoglein-3 binding – biochemical, validation compound set, bead-based, flow cytometry, pilot screen (AID 588368;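 active = binding below the plate cutoff, the plate median minus 3 SD, with a reading above zero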;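 note: signal is the median channel fluorescence of bead-bound GFP antibody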); settings: Protein G beads, DSG3-Fc, scFv-GFP binding, at 10 µM, stronger effect = lower value
[14] = Nile Red efflux blockade in pump-expressing yeast – validation compound set, multiplex, phenotypic, pilot screen (AID 588506;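 active = efflux inhibition above 0.42, the validation set average plus 4 SD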;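 note: Nile Red retained in cells so higher fluorescence means more efflux inhibition; 0 = negative control wells and 1 = enniatin B 25 µM full block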); settings: S. cerevisiae pump-expressing triplex, Nile Red efflux flow cytometry; at 10 µM; stronger effect = higher value; the pumps come from Candida albicans
[15] = biological target: ATP-binding cassette sub-family B member 6 (Homo sapiens) (UniProt Q9NP58); assay: blockers of ABCB6-driven porphyrin uptake – K562-ABCB6 cells, flow cytometry, validation set, pilot screen (AID 588550;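 active = inhibition above the screen-wide mean plus 3 SD, about 51%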;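 note: 0% = DMSO wells and 100% = benzethonium chloride 70 µM positive control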); settings: K562-ABCB6 porphyrin accumulation, 1 h, at 10 µM, stronger effect = higher value
ATP-binding cassette sub-family B member 6 (Homo sapiens), sequence (Q9NP58 whole entry, looked up): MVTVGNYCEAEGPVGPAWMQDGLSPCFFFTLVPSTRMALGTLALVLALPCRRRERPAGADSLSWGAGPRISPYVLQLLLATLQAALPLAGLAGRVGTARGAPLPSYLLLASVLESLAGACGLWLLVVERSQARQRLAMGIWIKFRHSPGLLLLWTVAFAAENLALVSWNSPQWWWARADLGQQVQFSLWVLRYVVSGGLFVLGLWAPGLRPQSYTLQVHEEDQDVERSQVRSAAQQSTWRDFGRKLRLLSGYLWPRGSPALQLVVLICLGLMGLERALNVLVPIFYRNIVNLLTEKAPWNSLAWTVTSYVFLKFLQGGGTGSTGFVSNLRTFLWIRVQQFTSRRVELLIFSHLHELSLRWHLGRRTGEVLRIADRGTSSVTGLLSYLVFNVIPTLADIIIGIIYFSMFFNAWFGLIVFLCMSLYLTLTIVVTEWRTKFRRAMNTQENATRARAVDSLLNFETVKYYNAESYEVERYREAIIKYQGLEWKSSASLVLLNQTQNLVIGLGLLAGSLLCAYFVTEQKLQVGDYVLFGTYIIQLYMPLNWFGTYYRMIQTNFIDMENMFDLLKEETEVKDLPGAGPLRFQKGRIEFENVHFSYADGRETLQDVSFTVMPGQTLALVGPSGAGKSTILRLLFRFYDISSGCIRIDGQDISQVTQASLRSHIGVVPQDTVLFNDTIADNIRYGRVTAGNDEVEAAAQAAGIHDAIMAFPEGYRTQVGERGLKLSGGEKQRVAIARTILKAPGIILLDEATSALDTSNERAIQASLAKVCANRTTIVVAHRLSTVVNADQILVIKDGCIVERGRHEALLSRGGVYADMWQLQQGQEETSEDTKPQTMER

[16] = AML differentiation inducers, ER-HoxA9 marrow cells – cell-based, GFP/MAC1 double positive, flow cytometry, validation set, primary screen (AID 588685;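 active = differentiation response of at least 50%, scaled between solvent and reference control, from cells with both markers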;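 note: compound exposure lasts four days before antibody staining and flow analysis; 0% = DMSO wells and 100% = 5 µM fulvestrant positive control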); settings: stronger effect = higher value, normalized: vehicle 0, fulvestrant 100

SMILES	percent of DMSO control GFP [1]	GFP response vs DMSO [2]	percent response of DMSO control [3]	GFP response vs DMSO [4]	GFP response, % of DMSO [5]	double positive events [6]	vesicle binding response [6]	inhibition [7]	superoxide response (% of plate) [8]	aptamer binding inhibition [9]	response [10]	inhibition [11]	response [12]	binding (% of control) [13]	efflux inhibition (fraction of control) [14]	inhibition [15]	differentiation response [16]
CC[N+]1(CC)CC2=Cc3ccccc3CC2C1 (stereo not given)	91.5% (inactive)	121% (inactive)	93.9% (inactive)	80.3% (inactive)	88.9% (inactive)	64.8%	178% (inactive)	13.2% (inactive)	90.8% (inactive)	2% (inactive)	0.79% (inactive)	43.9% (inactive)	-6.57% (inactive)	99% (inactive)	0.3 (inactive)	13% (inactive)	0% (inactive)
O=C(c1cc2cc(Br)ccc2o1)N1CCCC1	101% (inactive)	106% (inactive)	97.6% (inactive)	139% (inactive)	99.4% (inactive)	56.9%	146% (inactive)	-5.11% (inactive)	93.6% (inactive)	0% (inactive)	-10.4% (inactive)	-6.7% (inactive)	0.97% (inactive)	103% (inactive)	-0.07 (inactive)	9% (inactive)	-3.11% (inactive)
CC1(C)C(=O)OC(C(=O)c2ccc(Cl)cc2)C(C)(C)C1=O (stereo not given)	103% (inactive)	90.9% (inactive)	107% (inactive)	97.3% (inactive)	103% (inactive)	66.1%	261% (inactive)	-11.9% (inactive)	104% (inactive)	2% (inactive)	-5.23% (inactive)	-10.6% (inactive)	-4.25% (inactive)	99.3% (inactive)	-0.01 (inactive)	-4% (inactive)	-4.64% (inactive)
COc1ccc2nc(C)cc(Nc3ccccc3O)c2c1	94.2% (inactive)	108% (inactive)	90.1% (inactive)	115% (inactive)	99.4% (inactive)	58%	120% (inactive)	-7.25% (inactive)	91.3% (inactive)	-3% (inactive)	7.69% (inactive)	3.21% (inactive)	1.21% (inactive)	101% (inactive)	0.01 (inactive)	9% (inactive)	-20% (inactive)
Cc1nc2ccccc2n1CC(=O)NC1CCCC1	101% (inactive)	95.6% (inactive)	109% (inactive)	92.6% (inactive)	105% (inactive)	60.6%	118% (inactive)	-2.43% (inactive)	84.9% (inactive)	-2% (inactive)	7.07% (inactive)	-5.83% (inactive)	0.83% (inactive)	105% (inactive)	0.115 (inactive)	-2% (inactive)	-8.96% (inactive)
O=C(O)c1ccccc1C(=O)OCCCCOC(=O)c1ccccc1C(=O)O	104% (inactive)	85.6% (inactive)	105% (inactive)	82.2% (inactive)	98.6% (inactive)	64.9%	1380% (inactive)	-0.45% (inactive)	88% (inactive)	6% (inactive)	-3.48% (inactive)	-4.07% (inactive)	1.28% (inactive)	92.7% (inactive)	0.21 (inactive)	2% (inactive)	4.15% (inactive)
Cc1ncoc1C(=O)N1CCCC(C(=O)c2ccc(-c3ccccc3)c(F)c2)C1 (stereo not given)	102% (inactive)	121% (inactive)	112% (inactive)	76.5% (inactive)	94% (inactive)	49.9%	220% (inactive)	-3.24% (inactive)	110% (inactive)	8% (inactive)	-19.4% (inactive)	4.25% (inactive)	-6.69% (inactive)	101% (inactive)	0.01 (inactive)	12% (inactive)	0.82% (inactive)
O=C1C(Cc2c[nH]c3ccccc23)NC(=S)N1Cc1ccccc1 (stereo not given)	108% (inactive)	102% (inactive)	104% (inactive)	91.5% (inactive)	95.5% (inactive)	67.5%	132% (inactive)	8.29% (inactive)	104% (inactive)	1% (inactive)	3.86% (inactive)	2.2% (inactive)	-1.19% (inactive)	94.9% (inactive)	0 (inactive)	8% (inactive)	7.13% (inactive)
COc1c2ccoc2nc2c(OC)cccc12	105% (inactive)	101% (inactive)	95.8% (inactive)	102% (inactive)	105% (inactive)	64.2%	5040% (inactive)	21.4% (inactive)	82.1% (inactive)	5% (inactive)	-6.43% (inactive)	-5.75% (inactive)	0.27% (inactive)	97.2% (inactive)	-0.13 (inactive)	6% (inactive)	-15.2% (inactive)
CC(=O)Oc1cc2oc(=O)cc(C)c2cc1OC(C)=O	101% (inactive)	102% (inactive)	99.6% (inactive)	73.5% (inactive)	86% (inactive)	60%	207% (inactive)	-5.89% (inactive)	102% (inactive)	10% (inactive)	-3.64% (inactive)	3.54% (inactive)	1.09% (inactive)	101% (inactive)	0.08 (inactive)	7% (inactive)	-15.2% (inactive)
